Holding throughout (format): functional
Test [1] deals with Plasmodium falciparum. Put plainly: GSK_TCMDC: Inhibition of Plasmodium falciparum 3D7 in whole red blood cells, using parasite LDH activity as an index of growth. Test compounds present at 2uM.
Test [2] deals with Plasmodium falciparum. Put plainly: GSK_TCMDC: Inhibition of Plasmodium falciparum Dd2 in whole red blood cells, using parasite LDH activity as an index of growth. Test compounds present at 2uM.
The next test relates to HepG2. As to the kind of experiment: GSK_TCMDC: Percent inhibition of human HepG2 cell line. Test compounds present at 10uM.

For the compound `COc1cccc(C(=O)NCc2cccs2)c1OCc1ccccc1`, the Inhibition was determined as 96% with Plasmodium falciparum [1], 0% with Plasmodium falciparum [2] and 0% in the test on HepG2.
With `O=C(O)C(F)(F)F.Oc1ccc(CN2Cc3ccccc3OC3(CCN(Cc4c[nH]c5cnccc45)CC3)C2)cc1`, the Inhibition is recorded as 100% in the test on Plasmodium falciparum [1], 3% in the test with Plasmodium falciparum [2] and 17% in the test with HepG2.
As for `CCc1cccc(NC(=O)c2ccc(CN3CCCN(CC4CCCCC4)CC3)cc2)c1.O=C(O)C(F)(F)F`, the Inhibition in the test on Plasmodium falciparum [1] came to 84%; in the test with Plasmodium falciparum [2] it was 36%; in the test with HepG2, 44%.
For the compound `O=C(Nc1ccc(OC2CCN(Cc3ccc(F)cc3)C2)cc1)c1ccco1.O=C(O)C(F)(F)F` (stereo not drawn), the Inhibition with Plasmodium falciparum [1] turned out to be 88%; in the test with Plasmodium falciparum [2] it was 69%; in the test on HepG2, 0%.
In the same order, the values of `Cl.OCCNc1nc(Nc2cccc(O)c2)nc2ccccc12` are 96%, 55% and 3%.
For `O=C(O)C(F)(F)F.c1cc(CN2CCN(c3ccncc3)CC2)cc(-c2cccc(-c3nc4ccccc4[nH]3)c2)c1` the same measures were 100%, 98% and 35%.
In the same order, the values of `Br.CC(CON1C(N)=NC(N)=NC1(C)C)Cc1ccc(Cl)cc1Cl` (stereo not drawn) are 92%, 97% and 61%.
For the compound `Cc1ccc(O)c(-c2cc(C(=O)Nc3ccc(S(=O)(=O)N4CCCCC4)cc3)[nH]n2)c1`, the Inhibition was determined as 94% in the test with Plasmodium falciparum [1], 98% with Plasmodium falciparum [2] and 31% with HepG2.
In the same order, the values of `Cc1nnc(NC(=O)c2cn(-c3ccccc3)nc2-c2ccccc2C)o1` are 93%, 87% and 37%.
Consider `COc1ccc2c(c1)[nH]c1c(C=Cc3ccccc3)nccc12.O=[N+]([O-])O`, for which the figures for the Inhibition in the test on Plasmodium falciparum [1], in the test with Plasmodium falciparum [2] and in the test with HepG2 were 91%, 6% and 19%, respectively.
For `CC(C)N(Cc1ccc(-c2ccc(C(F)(F)F)cc2)cc1)C(=O)Cn1c(CCc2cccc(F)c2F)cc(=O)c2ccc(CCCN3CCCCC3)cc21.O=C(O)C(O)C(O)C(=O)O` the same measures were 100%, 82% and 99%.
For `C=CCc1ccc(C[C@H](NC(=O)OC(C)(C)C)C(=O)OC)cc1` the same measures were 98%, 98% and 77%.
For `C=CCC(C(=O)Nc1ccnc2ccc(OC)cc12)C1CCN(CCCCCCC)CC1` (stereo not drawn) the same measures were 86%, 84% and 20%.
For `C=C(C)Cn1cc(C2CCN(CCN3CCC(CNC(=O)c4ccc(-c5ccc(C#N)cc5)cc4)CC3)CC2)c2ccccc21`, the Inhibition with Plasmodium falciparum [1] was found to be 99%; in the test with Plasmodium falciparum [2], 94%; with HepG2, 64%.
As for `Cc1cc(=NN=Cc2ccc(F)cc2)c2ccc(C(F)(F)F)cc2[nH]1`, the Inhibition in the test on Plasmodium falciparum [1] is 95%; with Plasmodium falciparum [2], 24%; in the test on HepG2, 4%.
Consider `CCNc1cc(C(=O)N[C@@H](Cc2ccc(F)c(F)c2)[C@H](O)CNCc2cccc(OC)c2)cc(N2CCCCS2(=O)=O)c1.Cl`, for which the Inhibition with Plasmodium falciparum [1] amounted to 99%; in the test on Plasmodium falciparum [2] it was 85%; with HepG2, 4%.
In the same order, the values of `COCCNCc1cccc(-c2ccc3c(Nc4ccc(F)cc4Cl)ccnc3c2)c1` are 100%, 100% and 8%.
In the same order, the values of `Cc1ccc(S(=O)(=O)O)cc1.N=C(NCCc1c[nH]c2ccccc12)NCc1ccccc1Cl` are 83%, 45% and 16%.
As for `CC(C)(C)c1nn(-c2ccc(Cl)cc2)c2[nH]c(=O)c(CNC3CCCC3)cc12`, the Inhibition is on record as 99% with Plasmodium falciparum [1], 99% in the test on Plasmodium falciparum [2] and 0% with HepG2.
For the compound `Cc1ccccc1C1CCN(C2CCC(NC(=O)c3ccc(-c4ccccn4)s3)CC2)CC1` (stereo not drawn), the Inhibition in the test on Plasmodium falciparum [1] came to 87%; in the test on Plasmodium falciparum [2] it was 17%; with HepG2, 32%.
On to `COc1cccc(CNc2noc(-c3c(-c4ccccc4)noc3C)n2)c1OC`, for which the Inhibition in the test on Plasmodium falciparum [1] worked out at 97%; in the test with Plasmodium falciparum [2], 86%; in the test with HepG2, 0%.
For `COc1cc(Nc2nc(N)c3cc(OC)c(OC)cc3n2)cc(OC)c1.Cl` the same measures were 100%, 100% and 7%.
In the same order, the values of `Cc1ncccc1C(=O)Nc1cccc(-c2cccc(-c3nc4cccc(C)c4[nH]3)c2)c1` are 93%, 69% and 6%.
In the same order, the values of `O=C(/C=C/c1ccc(Cl)c(Cl)c1)NCCCCCN1CCCC(CNC(=O)Nc2ccc(Oc3ccccc3)cc2)C1` (stereo not drawn) are 99%, 6% and 26%.
Turning to `Br.Oc1ccc(CCNCCCCCCNCCc2ccc(Cl)cc2)c(Cl)c1O`, the Inhibition in the test with Plasmodium falciparum [1] is on record as 100%; with Plasmodium falciparum [2], 30%; in the test with HepG2 it was 23%.
For `Cl.c1ccc2c(C3CCN(CCCCOc4ccc5c(c4)CCN(C4CCC4)CC5)CC3)c[nH]c2c1` the same measures were 100%, 100% and 80%.
For `CN1CCCC1CCCOC(=O)c1ccc(N)cc1` (stereo not drawn), the Inhibition worked out at 100% in the test with Plasmodium falciparum [1], 2% in the test on Plasmodium falciparum [2] and 8% with HepG2.
In the same order, the values of `O=C(NCCCCN1CCC(c2ccc(Br)cc2)CC1)c1ccc(NC(=O)c2ccc(Cl)cc2)cc1` are 100%, 86% and 17%.
For the compound `CC(C)(C)OC(=O)[C@H](CC(N)=O)NC(=O)c1ccc(-c2ccc(-c3nc4cc(C(F)(F)F)ccc4[nH]3)s2)cc1`, the Inhibition is recorded as 94% in the test on Plasmodium falciparum [1], 88% with Plasmodium falciparum [2] and 62% with HepG2.
On to `CC(=O)Oc1c(C2CCN(CCCCNC(=O)c3ccc(NC(=O)c4ccc(Cl)cc4)cc3)CC2)ccc2c1CCCC2`, for which the Inhibition in the test on Plasmodium falciparum [1] worked out at 100%; with Plasmodium falciparum [2] it was 80%; in the test on HepG2, 21%.
For `Cc1cccc2nc(-c3ccc(-c4ccc(NC(=O)NCc5ccccc5)cc4)s3)[nH]c12` the same measures were 93%, 8% and 79%.
For `CC1(CCc2ccccc2)N=C(Nc2ccc(Cl)cc2)N=C(N)C1c1ccc(Cl)c(Cl)c1` (stereo not drawn), the Inhibition in the test with Plasmodium falciparum [1] is given as 100%; in the test on Plasmodium falciparum [2], 98%; in the test on HepG2, 81%.
In the same order, the values of `COc1cc(F)c2nccc([C@@H](O)CN3CCC(NCc4ccc5c(n4)NC(=O)CS5)C(F)C3)c2c1.Cl` (stereo partly drawn) are 87%, 80% and 32%.
For `O=C(CCCCCNC(=O)c1ccc(O)c(-c2ccc(Cl)c(Cl)c2)c1)NCCN1CCOCC1` the same measures were 95%, 0% and 0%.
In the same order, the values of `COCc1ccc(CN2CCC(C(=O)Nc3ccc(-c4nc5ccccc5[nH]4)cc3)CC2)o1` are 97%, 13% and 13%.
`O=C(Cc1c[nH]cn1)Nc1cccc(-c2cccc(-c3nc4ccccc4[nH]3)c2)c1`: the values for the Inhibition in the test on Plasmodium falciparum [1], in the test on Plasmodium falciparum [2] and with HepG2 were 97%, 60% and 24%, respectively.
For the compound `CC(CN1CCN(C)CC1)C(=O)Nc1ccc(-c2cccc(-c3nc4ccccc4[nH]3)c2)cc1` (stereo not drawn), the figures for the Inhibition with Plasmodium falciparum [1], with Plasmodium falciparum [2] and in the test on HepG2 were 94%, 81% and 4%, respectively.
For `CCn1ccc2c(N3CCCCS3(=O)=O)cc(C(=O)N[C@@H](Cc3ccccc3)[C@H](O)CNC(C)(C)CCCC(C)C)cc21` the same measures were 96%, 98% and 23%.
On to `CCCCN(CCCC)C(=O)CC(O)c1cc2c(Cl)cc(Cl)cc2c2cc(C(F)(F)F)ccc12` (stereo not drawn), for which the Inhibition is 92% in the test on Plasmodium falciparum [1], 68% with Plasmodium falciparum [2] and 0% with HepG2.
For `Cc1ccc(NC(=O)NC2CCN(c3ccnc4ccccc34)C2)cc1.O=C(O)C(F)(F)F` (stereo not drawn) the same measures were 99%, 48% and 7%.
For `COc1ccc(-c2nc3cccnc3n2CC(=O)Nc2c(C)cc(C)cc2C)c(OC)c1` the same measures were 91%, 21% and 77%.
Regarding `c1cncc(CN2CCN(Cc3ccc(-c4ccc(-c5nc6ccccc6[nH]5)s4)cc3)CC2)c1`, the Inhibition with Plasmodium falciparum [1] came to 97%; in the test on Plasmodium falciparum [2], 34%; in the test with HepG2 it was 32%.
For `CC(=O)c1cc(N2CCCC2)ccc1N` the same measures were 97%, 97% and 1%.
Take `CC(O)C1CCCCN1C(=O)c1cccc(-c2ccc(-c3nc4ccccc4[nH]3)s2)c1` (stereo not drawn): the Inhibition in the test on Plasmodium falciparum [1] was found to be 100%; in the test on Plasmodium falciparum [2], 23%; in the test on HepG2 it was 24%.
For `O=C(Nc1ccc(Br)cc1)c1cc(Br)ccc1NS(=O)(=O)c1ccc(C(F)(F)F)cc1`, the values for the Inhibition in the test with Plasmodium falciparum [1], in the test on Plasmodium falciparum [2] and in the test on HepG2 were 100%, 56% and 53%, respectively.
For `COc1ccc(CNCc2ccc(-c3ccc(-c4nc5cc(C(F)(F)F)ccc5[nH]4)cc3)cc2)cc1.O=C(O)C(F)(F)F`, the figures for the Inhibition in the test on Plasmodium falciparum [1], in the test on Plasmodium falciparum [2] and in the test with HepG2 were 100%, 99% and 75%, respectively.
For `C=Cc1c(C2CCN(CCCCNC(=O)c3ccc(-c4ccc(C#N)cc4)cc3)CC2)ccc2c1CCCC2` the same measures were 94%, 75% and 75%.
In the same order, the values of `Cc1cc(=NN=Cc2ccc(F)cc2)c2cc(F)ccc2[nH]1` are 100%, 61% and 6%.
For `CN(c1ccc(F)cc1)S(=O)(=O)c1ccc(Cl)c(C(=O)Nc2cccc(C#N)c2)c1`, the Inhibition in the test on Plasmodium falciparum [1] was determined as 95%; with Plasmodium falciparum [2] it was 58%; with HepG2, 5%.
For `COc1ccccc1CNC(=O)c1cc(Br)cc(N2CCN(c3ccncc3)CC2)c1.O=C(O)C(F)(F)F` the same measures were 95%, 76% and 43%.
For the compound `CNc1ccc(CNCc2cccc(-c3ccc(-c4nc5ccccc5[nH]4)s3)c2)cc1.O=C(O)C(F)(F)F`, the Inhibition came out at 100% with Plasmodium falciparum [1], 77% in the test on Plasmodium falciparum [2] and 15% in the test on HepG2.
In the same order, the values of `Fc1ccc2[nH]c(-c3ccc(-c4cccc(CN5CCN(c6ccncc6)CC5)c4)cc3)nc2c1.O=C(O)C(F)(F)F` are 100%, 100% and 66%.
For `N#Cc1cccc(C(=O)N2CCOC(CCN3CCC(c4ccccc4)CC3)(c3ccc(Cl)c(Cl)c3)C2)c1` (stereo not drawn), the Inhibition with Plasmodium falciparum [1] is 87%; in the test with Plasmodium falciparum [2], 49%; in the test on HepG2, 51%.
For `CCc1ccc(CN2CCC(NC(=O)c3ccc(-c4ccc(N(C)C)cc4)s3)CC2)cc1.O=C(O)C(F)(F)F` the same measures were 84%, 44% and 52%.
For `CCCCN(CCCC)Cc1cc(Nc2ccnc3cc(Cl)ccc23)ccc1O.Cl` the same measures were 100%, 87% and 67%.
For `COc1ccc(CCNc2nc(NCc3ccccc3)c3cc(OC)c(OC)cc3n2)cc1OC` the same measures were 100%, 91% and 46%.
For `O=C(/C=C/c1c(Cl)cccc1Cl)NC1CCC(CN2CCC(Cc3cc4ccccc4[nH]3)CC2)CC1` (stereo not drawn), the figures for the Inhibition with Plasmodium falciparum [1], in the test with Plasmodium falciparum [2] and in the test with HepG2 were 91%, 17% and 97%, respectively.
In the same order, the values of `COc1ccccc1CCCN1C(=O)C(c2ccccc2)(c2ccccc2)N=C1N.O=C(O)C(F)(F)F` are 99%, 99% and 49%.
For `ON=C1CCc2cc(-c3cc(-c4ccc(OC5CCNCC5)cc4)oc3-c3ccncc3)ccc21` the same measures were 100%, 99% and 34%.
In the same order, the values of `CN1CCC(Oc2ccc(CN3CC[C@H](NC(=O)c4ccc(F)c(F)c4)C3)c3ccccc23)C1.O=C(O)C(F)(F)F` (stereo partly drawn) are 91%, 27% and 20%.
Regarding `Fc1ccc2[nH]c(-c3ccc(-c4ccc(CNCCc5ccncc5)cc4)s3)nc2c1.O=C(O)C(F)(F)F`, the Inhibition in the test with Plasmodium falciparum [1] is given as 99%; in the test on Plasmodium falciparum [2], 100%; in the test with HepG2, 34%.

For orientation: Inhibition means the relative decrease from the control value, in per cent. Low values mean little suppression, high ones strong suppression.
